Test results published in PubChem BioAssay AID493034 (The Scripps Research Institute Molecular Screening Center, 2011).
The campaign covered roughly 2,400 compounds. About 2,200 (92%) were called active. The set was probably picked from earlier hits. The list shows a part of the results. A number with no mark means an inactive call.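 How the source made its calls: active means mean inhibition over triplicate runs exceeds the cutoff derived for the earlier primary screen (cut at about 25% in these data); inactive means the rest.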

What follows are compounds tested against Platelet-activating factor acetylhydrolase IB subunit alpha2 (Homo sapiens) (UniProt P68402) (assay: inhibition of human PAFAH1B2 catalytic subunit – biochemical, fluorescence polarization, FP-rhodamine probe, triplicate, confirmation (AID 493034;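 further: 0% = enzyme with DMSO and 100% = wells lacking PAFAH1B2 protein; inhibitors lower polarization by leaving the probe unbound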)). Settings: recombinant PAFAH1B2, FP-rhodamine probe fluorescence polarization; at 3.39 µM; active compounds read high.
Sequence of Platelet-activating factor acetylhydrolase IB subunit alpha2 (Homo sapiens) (P68402 whole entry, looked up): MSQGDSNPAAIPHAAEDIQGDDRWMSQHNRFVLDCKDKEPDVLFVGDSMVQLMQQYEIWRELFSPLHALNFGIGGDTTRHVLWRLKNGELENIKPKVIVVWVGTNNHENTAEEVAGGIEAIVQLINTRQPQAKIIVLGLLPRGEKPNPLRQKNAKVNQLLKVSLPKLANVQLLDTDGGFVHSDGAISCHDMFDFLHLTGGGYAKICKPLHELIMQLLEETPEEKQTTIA
`O=C(CSc1ccccc1)NC(=O)NCc1ccccc1` was tested, and the inhibition was 21.7%.
With `C[C@H]1CCC[C@]2(C)C[C@H]3OC(=O)C(CN4CCCCCC4)[C@H]3C=C12` (some centres undefined) the inhibition was 17.8%.
`CCN(CC)CCN(C(=O)c1ccc(S(=O)(=O)N(CC)c2ccccc2)cc1)c1nc2c(OC)ccc(OC)c2s1` was tested, and the inhibition was 16.4%.
For `CCC1=NN2C(=N)/C(=C\c3cccn3-c3ccc(Cl)cc3)C(=O)N=C2S1`, the inhibition was 36.4% (active).
`N=c1c(S(=O)(=O)c2ccc(Br)cc2)cc2c(=O)n3ccccc3nc2n1CCN1CCOCC1` gave an inhibition of 22.9%.
In the case of `Cc1ccc(S(=O)(=O)Nc2ccc(Cl)cc2C(=O)c2ccc(F)cc2)cc1`, the inhibition is reported as 27.2% (active).
With `CC(Oc1ccc2c(-c3ccccc3)cc(=O)oc2c1)C(=O)NC(Cc1c[nH]c2ccccc12)C(=O)O` (centres undefined) the inhibition was 59% (active).
`Cc1ccc(S(=O)(=O)Oc2ccc(C3C4=C(CCCC4=O)N(CCC(=O)O)C4=C3C(=O)CCC4)cc2Cl)cc1` was tested, and the inhibition was 33.9% (active).
With `O=C(N/N=C/c1cc([N+](=O)[O-])ccc1O)NC12CC3CC(CC(C3)C1)C2` the inhibition was 79.6% (active).
For `O=c1[nH]c2ccc(S(=O)(=O)Nc3ccc(Cl)cc3)cc2o1`, the inhibition was 41.7% (active).
`Cn1c(=O)oc2cc(S(=O)(=O)NCCC(=O)NCCc3ccc(Cl)cc3)ccc21` was tested, and the inhibition was 19.6%.
Work on `O=S(=O)(NCc1ccc(Cl)cc1)c1ccc(Cl)nc1` yielded an inhibition of 22.4%.
`CCCCNC(=O)c1cccc(S(=O)(=O)N2CC3(C)CC2CC(C)(C)C3)c1` (centres undefined) gave an inhibition of 19.5%.
`Cc1ccc(N2C(=O)CC(Sc3nc4ccccc4o3)C2=O)cc1Cl` (centres undefined) gave an inhibition of 20.1%.
`CCc1ccc2[nH]c(O)c(N=NC3=NC(=O)CS3)c2c1` was tested, and the inhibition was 22.3%.
For `Cc1ccc2c(c1)C=CC(C)N2C(=O)c1ccccc1` (centres undefined), the inhibition was 21.4%.
Work on `O=C(COC(=O)CCSc1ccccc1)Nc1cc(F)ccc1F` yielded an inhibition of 10.5%.
With `CC1(C)C(=O)N(c2ccccc2)C1c1ccccc1O` (centres undefined) the inhibition was 36.5% (active).
`O=C1N(c2ccccc2)C(c2ccccc2)C12CCCCC2` (centres undefined) was tested, and the inhibition was 24%.
With `O=C1C(=O)C(c2ccccc2)C(=O)C1c1ccccc1` (centres undefined) the inhibition was 25.4% (active).
`O=C(Nc1ccc(N2CCOCC2)cc1)C1(c2ccc(Cl)cc2)CCC1` was tested, and the inhibition was 78.4% (active).
In the case of `O=C(Nc1ccccc1Cl)Oc1ccc(-c2ccccc2)cc1`, the inhibition is reported as 53.8% (active).
For `O=C(NNC(=O)C1CCN(S(=O)(=O)c2ccc(Cl)cc2)CC1)c1ccccc1`, the inhibition was 24%.
In the case of `CC(Oc1ccc2c(-c3ccccc3)cc(=O)oc2c1)C(=O)N[C@H](Cc1c[nH]c2ccccc12)C(=O)O` (some centres undefined), the inhibition is reported as 64.3% (active).
`Cc1ccc(SCc2cn3c(C)csc3n2)cc1` was tested, and the inhibition was 59.7% (active).
`Cc1ccc(Sc2ccc(/C=C3/C(=O)NN(c4ccccc4)C3=O)o2)cc1` was tested, and the inhibition was 73.8% (active).
`N#Cc1c(NC(=O)Cn2c(=O)oc3ccccc32)oc(-c2ccccc2)c1-c1ccccc1` was tested, and the inhibition was 45% (active).
For `Cc1ccc(S(=O)(=O)N2[C@@H](c3ccc(C(C)(C)C)cc3)C(C(=O)O)=CC[C@H]2c2ccc(C(C)C)cc2)cc1`, the inhibition was 89.3% (active).
In the case of `COC(=O)CSc1nnc(SCc2ccc(Cl)cc2)s1`, the inhibition is reported as 20.6%.
For `COC(=O)c1sccc1NC(=O)CC1C(=O)NCCN1C(=O)Nc1ccc(OCc2ccccc2)cc1` (centres undefined), the inhibition was 52.2% (active).
For `Cc1ccc2[nH]c(C(=O)O)c(NC(=O)[C@@H]3C[C@@H]3c3ccccc3)c2c1`, the inhibition was 17.5%.
With `O=S(=O)(Oc1ccccc1N1CCCCC1)c1ccccc1` the inhibition was 14.5%.
`COc1ccc(S(=O)(=O)Nc2ccc3c(c2)C(=O)N([C@@H](C)CO)C[C@H](C)[C@H](CN(C)S(=O)(=O)c2ccc(F)cc2)O3)cc1` gave an inhibition of 22.2%.
With `C=CCNC(=O)C1CCN(S(=O)(=O)c2ccc(Br)cc2)CC1` the inhibition was 23.8%.
Work on `OC(c1ccccc1)(c1ccc(F)cc1)C(c1ccccc1)N1CCOCC1` (centres undefined) yielded an inhibition of 21.9%.
In the case of `O=c1[nH]c2cc(Cl)ccc2c(O)c1-c1cccc(Oc2ccccc2)c1`, the inhibition is reported as 27.1% (active).
`O=C(Oc1ccc(-c2ccccc2)cc1)c1ccco1` showed an inhibition of 23.7%.
`Cc1ccc(SCc2[nH]nc3c2C2(CCSCC2)C(C#N)=C(N)O3)cc1` was tested, and the inhibition was 32.9% (active).
For `CC1CCN(S(=O)(=O)c2ccc(NC(=O)[C@@H]3CCCC[C@@H]3C(=O)O)cc2)CC1`, the inhibition was 39.3% (active).
For `Cc1ccc(S(=O)(=O)Nc2ccc(S(=O)(=O)NCC3CCCO3)cc2)cc1` (centres undefined), the inhibition was 23.3%.
Work on `O=C(O)C/C(=C\c1cc2c(cc1Br)OCO2)c1nc2ccccc2s1` yielded an inhibition of 22.2%.
With `O=C(NNC(=S)NC(=O)C12CC3CC(CC(C3)C1)C2)c1ccncc1` the inhibition was 38.2% (active).
For `Cc1ccc([C@@H]2CC=C(C(=O)O)[C@H](c3ccc(C(C)(C)C)cc3)N2S(=O)(=O)c2ccc(C)cc2)cc1`, the inhibition was 95.5% (active).
Work on `OC(c1ccc(F)cc1)(C1CCCCC1)C(CN1CCOCC1)c1ccccc1` (centres undefined) yielded an inhibition of 23.5%.
